The panel holds about 79,000 compounds, 15% with a hit somewhere; the sample as a whole holds those more often. Values without a mark were called inactive. Active and inactive are the calls of the source. No stated cut-off is given here; in the data, active means growth inhibition above about 70%; inactive means the rest.
How the values were obtained:
[1] = NCI Yeast Anticancer Drug Screen. Data for the rad50 strain (AID 155);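 further: 0% = growth of vehicle-only cultures of the same strain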; conditions: S. cerevisiae rad50 strain growth inhibition; at 50.0 µM; hits give high values
Procedure, shortened: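 DNA repair mutant yeast, compound exposure, growth read-out; inhibition is taken relative to vehicle.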

[2] = NCI Yeast Anticancer Drug Screen. Data for the mec2-1 strain (AID 157); conditions: S. cerevisiae mec2-1 strain, at 50.0 µM, hits give high values
Procedure, shortened: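 Cells of the genetically defined mec2-1 yeast strain are incubated with test compound. Inhibition of growth is calculated against vehicle-treated controls.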

[3] = NCI Yeast Anticancer Drug Screen. Data for the sgs1 mgt1 strain (AID 161);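 further: 0% = growth of cultures given vehicle only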; conditions: S. cerevisiae sgs1 mgt1 strain, at 50.0 µM, hits give high values
Procedure, shortened: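 Test agents were incubated with a DNA-repair-mutant yeast strain. Growth was then read and compared against vehicle-treated controls.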

[4] = NCI Yeast Anticancer Drug Screen. Data for the cln2 rad14 strain (AID 165);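 further: 0% = growth equal to vehicle treated cultures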; conditions: S. cerevisiae cln2 rad14 strain, at 50.0 µM, hits give high values
Procedure, shortened: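 The screen exposed genetically defined yeast (cln2 rad14) to test compounds and scored growth inhibition relative to vehicle-treated controls.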

[5] = NCI Yeast Anticancer Drug Screen. Data for the bub3 strain (AID 167); conditions: S. cerevisiae bub3 mutant strain, at 50.0 µM, hits give high values
Procedure, shortened: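 In this screen, a yeast mutant lacking normal mitotic checkpoint function is challenged with compound. Relative growth versus vehicle gives the inhibition value.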

[6] = NCI Yeast Anticancer Drug Screen. Data for the mlh1 rad18 strain (AID 175); conditions: S. cerevisiae mlh1 rad18 strain growth inhibition; at 50.0 µM; hits give high values
Procedure, shortened: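 Compound-treated yeast growth, normalised to vehicle controls. Strain bears defined DNA repair mutations.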

Structure (SMILES) | growth inhibition [1] | growth inhibition [2] | growth inhibition [3] | growth inhibition [4] | growth inhibition [5] | growth inhibition [6]
CCC1C(=O)N(C)c2ccccc21 (stereo unspecified) | -2.15% | -9.6% | -10.1% | 1.55% | -19.3% | 13.2%
CN(C)Cc1ccccc1COC(=O)c1ccc([N+](=O)[O-])cc1Cl | -8.9% | -12.6% | 10.8% | -29.1% | 3.65% | -34.1%
COc1cc2ccccc2oc1=O | 21.3% | 8.85% | 3.8% | 15.2% | 5.2% | 21.6%
CCOC(C)Oc1ccccc1 (stereo unspecified) | 35.5% | -8.6% | 20.4% | 15.4% | -28.1% | 16.4%
Cc1c(C#N)c2n(c1C)CCN2 | -14.3% | -14.1% | -9.2% | -36% | -5.65% | -4.45%
N#CCCc1c(-c2ccccc2)nc(N)[nH]c1=O | 2.35% | 0.85% | 2.75% | -38.4% | -14.6% | -9.75%
CCC(=O)c1cccc(-c2ccccc2)c1CC | 17.9% | -7% | 15.9% | 4.05% | -22.6% | 12.9%
Cc1c(N=Nc2cccc(Cl)c2)c(-c2ccccc2)nn1C(N)=S | 80.3% (active) | 45% | 96.8% (active) | 12.4% | 91.5% (active) | 92.5% (active)
CCCCCC(C(O)C#N)C(O)(C(F)(F)F)C(F)(F)F (stereo unspecified) | 94.7% (active) | 80.7% (active) | 58.8% | 80.6% (active) | 86.2% (active) | 98% (active)
O=CC1(CCc2ccccc2)NC(=O)NC1=O (stereo unspecified) | 5.3% | 11.2% | 2.55% | -18.9% | -0.4% | 1.25%
COc1ccc(-c2oc(/C=N/NC(N)=S)c([N+](=O)[O-])c2-c2ccc(OC)c(OC)c2)cc1OC | 44.6% | 22.8% | 44% | 24.4% | 28.9% | 34.6%
C/C=C(/C=O)[C@@H]1CC2c3c(c4ccccc4n3[C@@H](O)C1)CCN2C (stereo partly specified) | -5.45% | -17.6% | -4.4% | -1.1% | -33.2% | -16.6%
O=C(OCCO)c1ccccc1O | 2.95% | -0.8% | -34% | 3.3% | -0.9% | 1.35%
CCCC(N)S(=O)(=O)O (stereo unspecified) | -25.6% | -10.6% | -23.9% | -14.1% | 6.1% | -11.2%
CC1([N+](=O)[O-])C(=O)C2(N3CCCC3)CCCC2C1c1ccccc1 (stereo unspecified) | 0.5% | 8.4% | -10.9% | -2.25% | 8.3% | -9.35%
Nc1ncnc2c1ccn2Cc1c(Cl)cccc1Cl | 2.05% | -0.2% | 7.1% | -2.75% | 23.9% | 5.4%
Cc1ccc2c(c1O)C(=O)c1ccccc1C2=O | 35% | 13.1% | -8.8% | -16.9% | 29.7% | 46.5%
N[C@H](C(=O)O)[C@H]1ON=C(Cl)[C@@H]1O | 7.4% | 4.55% | 7.25% | 16.6% | 11.3% | -2.15%
CCCCCCCCCCCCCCCC(=O)O (tested in a mixture with another compound) | 7.65% | -1.5% | -18.2% | 33.8% | 12.1% | -11.4%
CCOC(=O)C(C)C1CCCc2c(C)ccc(C)c21 (stereo unspecified) | -8.25% | 9.6% | 1.25% | -1.8% | 8.5% | 2.7%
O=C1c2ccccc2C(=O)N1C1Nc2ccccc2N1 | 20% | 10.6% | 9.3% | -0.1% | 16.7% | 14.8%

Structure (SMILES) | growth inhibition [1] | growth inhibition [2] | growth inhibition [3] | growth inhibition [4] | growth inhibition [5] | growth inhibition [6]
CC1=CC[C@](C)(O)[C@@]2(C)CC[C@H]3C(=C(C)C)C(=O)C[C@]3(C)C[C@H]12 | 9% | 1.3% | 19.9% | 33.4% | 10.2% | 17.5%
OCC(CBr)(CBr)CBr | 2.45% | -2% | 8.25% | 19.3% | 4.45% | -3.85%
Cc1ccc(-c2c(C#N)c(-c3ccccc3)c(C#N)c(=O)n2NS(=O)(=O)c2ccc(C)cc2)cc1 | 3.65% | 28.1% | 17.1% | 18.7% | 18.2% | 23.3%
CCCCCCCCCCCCCCCCCC(=O)OCC(COC(C)=O)OC(C)=O (stereo unspecified) | -3.45% | -5.05% | -3.8% | -46.1% | -1.2% | 4.8%
Nc1ccc2ncc(NCc3ccc(F)cc3)nc2c1 | -4% | -25.9% | -25.6% | 18.1% | 3.4% | 5.15%
O=C(NCCO)[C@H](O)[C@@H](O)[C@H](O)[C@H](O)CO | 7.1% | -2% | -3.7% | 16.1% | 14.9% | 15.2%
CCC(/C=N\O)CC | -12.8% | 2.6% | 11.4% | -4.05% | -3.05% | 17.1%
C=C(S(=O)(=O)c1ccccc1)S(=O)(=O)c1ccccc1 (tested in a mixture with another compound) | 92.8% (active) | 97.3% (active) | 96.4% (active) | 98% (active) | 97.8% (active) | 94.9% (active)
CC(C)n1nnnc1-c1ccccc1 | -6.45% | -8.5% | 2% | -15.9% | -3.1% | 1.15%
C/C(=N/NC(=O)CC#N)c1ccccc1 | 25.2% | -0.5% | 16.7% | -20.6% | 27.7% | 0.4%
O=c1[nH]c(=O)n(C2CC(O)C(CO)O2)cc1OC/C=C/Cc1ccccc1 (stereo unspecified) | -22.1% | -12.8% | 0.95% | 7.75% | -10.4% | -20.7%
CCC(C)Nc1ncnc2c1cnn2C (stereo unspecified) | -14.2% | -27.9% | -16.8% | -32.5% | -25.4% | -10.9%
O=C(Nc1ccc(Cl)c(Cl)c1)Oc1ccc2ccccc2c1 | 13.4% | 24.9% | 34.5% | -0.35% | 4.1% | 61.1%
CN1C(c2ccccc2)=C(C#N)C(=O)CC(c2cccs2)N1C (stereo unspecified) | -8% | 7.45% | 33.6% | -1.5% | 8.15% | 8.25%
c1ccc(N(c2ccccc2)C(c2ccccc2)(c2ccccc2)c2ccccc2)cc1 | 12.6% | -2.65% | 1.1% | -36.3% | -0.85% | 7.85%
S=c1[nH][nH]c(=S)c2[nH]cnc12 | 1.6% | -3.1% | -5.55% | -18.4% | 2.2% | -0.4%
CSC1=N[C@H](c2ccccc2)CS1 | 21.9% | -9.85% | 21.7% | -3.1% | 20.2% | 23.4%
COc1cc(OC)cc(N2CCC(c3c(N)nc(N)nc3Cl)CC2)c1 | -4.1% | 10.1% | -8.65% | -2.25% | 15.2% | -18.3%
CC/C(=C\c1ccc(NC(C)=O)cc1)c1ccncc1 | -5.6% | -16.6% | 7.2% | -0.85% | -12.8% | -4.6%
O=C1/C(=C/c2ccccc2)N=C(c2ccccc2)N1n1c(-c2ccccc2)nc2ccccc2c1=O | 7.5% | 0.35% | 24.4% | 17.8% | -4.05% | 21.8%
